Results as given in PubChem BioAssay (NCATS).
“And” between values parts separate entries of the source, which are not always exact repeats. Equal entries are not always repeated. Inconclusive results are not listed. The source made the active and inactive calls. Unless noted, the call rests on the fitted dose curve; in most records, active means well fitted curve in the direction sought with a large enough effect; inconclusive means small, poorly fitted or top-dose-only effect, or another doubt; inactive means no such curve, though single readings can be large; an effect the other way counts as inactive or inconclusive.

Biological target: T1, Tyrosine-protein phosphatase non-receptor type substrate 1 (Homo sapiens) + Leukocyte surface antigen CD47 (Homo sapiens) (UniProt P78324+Q08722)
Assay: CD47-SIRPalpha protein protein interaction - LANCE assay qHTS validation (AID 1347057; active means well fitted curve in the direction sought with a large enough effect in the signal ratio, with a control signal flat, not every such curve was filed as active; the % refers to the signal ratio; further: 0% is about no effect)
Settings: Recombinant CD47-His / biotin-SIRPalpha, TR-FRET ratio; series mostly up to 38.3 µM; activity change, negative = inhibition: at the top concentration
Summary of the method: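 Inhibition of soluble CD47/SIRPalpha ectodomain association by titrated compounds, measured as 665/615 nm time-resolved FRET ratio after sequential 30 min room-temperature incubations.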

T1 sequence (P78324 whole entry, looked up): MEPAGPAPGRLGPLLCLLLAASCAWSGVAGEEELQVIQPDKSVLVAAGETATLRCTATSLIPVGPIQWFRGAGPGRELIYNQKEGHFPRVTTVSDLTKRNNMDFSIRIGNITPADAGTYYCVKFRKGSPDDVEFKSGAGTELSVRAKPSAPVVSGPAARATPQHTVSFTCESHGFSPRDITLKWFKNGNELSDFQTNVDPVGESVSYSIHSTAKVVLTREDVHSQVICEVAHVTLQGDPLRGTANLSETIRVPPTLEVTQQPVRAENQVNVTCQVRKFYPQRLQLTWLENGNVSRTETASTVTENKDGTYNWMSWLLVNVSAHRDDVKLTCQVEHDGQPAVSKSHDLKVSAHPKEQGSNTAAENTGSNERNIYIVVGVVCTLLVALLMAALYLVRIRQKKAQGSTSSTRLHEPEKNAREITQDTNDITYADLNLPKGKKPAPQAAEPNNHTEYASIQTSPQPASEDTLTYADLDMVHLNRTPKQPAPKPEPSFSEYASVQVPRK
T1 sequence (Q08722 whole entry, looked up): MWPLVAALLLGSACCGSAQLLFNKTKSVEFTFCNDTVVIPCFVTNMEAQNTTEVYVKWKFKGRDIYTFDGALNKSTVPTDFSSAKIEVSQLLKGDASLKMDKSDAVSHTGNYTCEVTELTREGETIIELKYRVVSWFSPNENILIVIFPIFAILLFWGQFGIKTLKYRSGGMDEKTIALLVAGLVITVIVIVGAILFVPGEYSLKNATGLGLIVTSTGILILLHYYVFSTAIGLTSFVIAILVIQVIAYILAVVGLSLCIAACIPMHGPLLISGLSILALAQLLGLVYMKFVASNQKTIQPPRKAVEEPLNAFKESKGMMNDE

SMILES	activity change, negative = inhibition
CC(C)NCC(O)c1ccc(O)c(O)c1 (stereo unspecified)	0.612% (inactive)
Nc1nnc(-c2cccc(Cl)c2Cl)c(N)n1	2.24% (inactive)
Clc1ccccc1C(c1ccccc1)(c1ccccc1)n1ccnc1	-0.836% (inactive)
CC(=O)OCC(CCn1cnc2cnc(N)nc21)COC(C)=O	-0.132% (inactive)
CN(Cc1cnc2nc(N)nc(N)c2n1)c1ccc(C(=O)N[C@@H](CCC(=O)O)C(=O)O)cc1	0.889% (inactive)
CC(C)C(=O)Nc1ccc([N+](=O)[O-])c(C(F)(F)F)c1	-0.719% (inactive)
CN1CCN(CCCN2c3ccccc3Sc3ccc(Cl)cc32)CC1	1.41% (inactive)
CCOC(=O)Nc1ccc(NCc2ccc(F)cc2)nc1N	0.308% (inactive)
COc1cc2nc(N3CCN(C(=O)C4COc5ccccc5O4)CC3)nc(N)c2cc1OC (stereo unspecified)	-1.06% (inactive)
O=C1Cc2cc(CCN3CCN(c4nsc5ccccc45)CC3)c(Cl)cc2N1	-0.02% (inactive)
CN1CCC(=C2c3ccccc3CC(=O)c3sccc32)CC1	1.19% (inactive)
Cc1ccc(-c2cc(C(F)(F)F)nn2-c2ccc(S(N)(=O)=O)cc2)cc1	-1.36% (inactive)
CC(C)(C)C(=O)Oc1ccc(S(=O)(=O)Nc2ccccc2C(=O)NCC(=O)O)cc1	1.31% (inactive)
CC#C[C@]1(O)CC[C@H]2[C@@H]3CCC4=CC(=O)CCC4=C3[C@@H](c3ccc(N(C)C)cc3)C[C@@]21C	-2.68% (inactive)
OCCN1CCN(CCCN2c3ccccc3Sc3ccc(C(F)(F)F)cc32)CC1	-0.22% (inactive)
Clc1ccc2c(c1)C(N1CCNCC1)=Nc1ccccc1O2	0.196% (inactive)
Clc1ccc(C(c2ccccc2Cl)C(Cl)Cl)cc1 (stereo unspecified)	3.26% (inactive)
Cn1ccc2cc3c(cc21)CCN3C(=O)Nc1cccnc1	-0.572% (inactive)
CN(CCOc1ccc(NS(C)(=O)=O)cc1)CCc1ccc(NS(C)(=O)=O)cc1	-0.352% (inactive)

Biological target: T1, Tyrosine-protein phosphatase non-receptor type substrate 1 (Homo sapiens) + Leukocyte surface antigen CD47 (Homo sapiens)
Assay: CD47-SIRPalpha protein protein interaction - HTRF assay qHTS validation (AID 1347058; active means well fitted curve in the direction sought with a large enough effect in the signal ratio, not every such curve was filed as active; the % refers to the signal ratio; further: 0% is about no effect)
Settings: TR-FRET HTRF CD47-His / biotin-SIRPalpha binding, ratio 665/615; series mostly up to 38.3 µM; activity change, negative = inhibition: at the top concentration
Summary of the method: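 Soluble extracellular domains (6His-CD47, Avi-tag-biotinylated SIRPalpha) in PBS pH 7.4 with 0.05% IGEPAL CA-630. Compounds were preincubated 30 min at RT with CD47 and anti-His-Eu, then SIRPalpha and SAV-XL665 were added. TR-FRET 665/615 ratio.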

SMILES	activity change, negative = inhibition
CC(C)NCC(O)c1ccc(O)c(O)c1 (stereo unspecified)	6.7% (inactive)
Nc1nnc(-c2cccc(Cl)c2Cl)c(N)n1	1.65% (inactive)
Clc1ccccc1C(c1ccccc1)(c1ccccc1)n1ccnc1	-12.1% (inactive)
CC(=O)OCC(CCn1cnc2cnc(N)nc21)COC(C)=O	3.14% (inactive)
CN1CCN(CCCN2c3ccccc3Sc3ccc(Cl)cc32)CC1	-0.838% (inactive)
COc1cc2nc(N3CCN(C(=O)C4COc5ccccc5O4)CC3)nc(N)c2cc1OC (stereo unspecified)	-0.998% (inactive)
O=C1Cc2cc(CCN3CCN(c4nsc5ccccc45)CC3)c(Cl)cc2N1	-14.1% (inactive)
CN1CCC(=C2c3ccccc3CC(=O)c3sccc32)CC1	5.59% (inactive)
CC(C)(C)C(=O)Oc1ccc(S(=O)(=O)Nc2ccccc2C(=O)NCC(=O)O)cc1	8.12% (inactive)
OCCN1CCN(CCCN2c3ccccc3Sc3ccc(C(F)(F)F)cc32)CC1	-3.19% (inactive)
Clc1ccc2c(c1)C(N1CCNCC1)=Nc1ccccc1O2	-2.73% (inactive)
Cn1ccc2cc3c(cc21)CCN3C(=O)Nc1cccnc1	-10.1% (inactive)
CN(CCOc1ccc(NS(C)(=O)=O)cc1)CCc1ccc(NS(C)(=O)=O)cc1	1.35% (inactive)

Biological target: T1, Tyrosine-protein phosphatase non-receptor type substrate 1 (Homo sapiens) + Leukocyte surface antigen CD47 (Homo sapiens)
Assay: CD47-SIRPalpha protein protein interaction - Alpha assay qHTS validation (AID 1347059);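 further: bead proximity luminescence from CD47 binding SIRPalpha after compound preincubation with SIRPalpha; on the % scale 0 is the no-effect control and ±100 the full control effect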
Settings: AlphaScreen CD47-His/biotin-SIRPalpha binding, LOPAC; series mostly up to 38.3 µM; activity change, negative = inhibition: at the top concentration
Summary of the method: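 SIRPalpha-biotin 25 nM + cpd, 30 min RT, dark; add CD47-His 12.5 nM, 30 min; add Ni-NTA/SAV beads 10 ug/mL, 30 min; AlphaScreen. Buffer PBS pH 7.4 + 0.05% IGEPAL CA-630. Non-biotinylated SIRPalpha as control inhibitor.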

SMILES	activity change, negative = inhibition
Nc1nnc(-c2cccc(Cl)c2Cl)c(N)n1	0.082% (inactive)
Clc1ccccc1C(c1ccccc1)(c1ccccc1)n1ccnc1	-20.1% (inactive)
CC(=O)OCC(CCn1cnc2cnc(N)nc21)COC(C)=O	1.55% (inactive)
CN(Cc1cnc2nc(N)nc(N)c2n1)c1ccc(C(=O)N[C@@H](CCC(=O)O)C(=O)O)cc1	-0.139% (inactive)
CCOC(=O)Nc1ccc(NCc2ccc(F)cc2)nc1N	-28.5% (inactive)
COc1cc2nc(N3CCN(C(=O)C4COc5ccccc5O4)CC3)nc(N)c2cc1OC (stereo unspecified)	-8.34% (inactive)
CC(C)(C)C(=O)Oc1ccc(S(=O)(=O)Nc2ccccc2C(=O)NCC(=O)O)cc1	2.57% (inactive)
OCCN1CCN(CCCN2c3ccccc3Sc3ccc(C(F)(F)F)cc32)CC1	-20.4% (inactive)
Clc1ccc2c(c1)C(N1CCNCC1)=Nc1ccccc1O2	-17.7% (inactive)

Biological target: Parathyroid hormone/parathyroid hormone-related peptide receptor (Homo sapiens) (UniProt Q03431)
Assay: qHTS for PTHR1 Agonists: Optimization Screen against the NCGC LOPAC library (AID 1347079);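 further: GloSensor cAMP luminescence in HEK-293 GP2 cells expressing human PTHR1 with IBMX; 0% is about no effect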
Settings: HEK293 GP2 PTHR1 GloSensor cAMP luminescence, 1 h; series mostly up to 57.1 µM; activation: at the top concentration
Summary of the method: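 HEK-293 GP2 cells, PTHR1 + GloSensor cAMP; 3000 cells/well, o/n. Luciferin + IBMX 0.5mM each (stock), 1 hr 37C. Cpd titration, 1 hr 37C. Lum after 15 min RT. Ctrl M-PTH(1-15) top 10uM.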

Chain of Parathyroid hormone/parathyroid hormone-related peptide receptor (Homo sapiens) (Q03431 whole entry, looked up): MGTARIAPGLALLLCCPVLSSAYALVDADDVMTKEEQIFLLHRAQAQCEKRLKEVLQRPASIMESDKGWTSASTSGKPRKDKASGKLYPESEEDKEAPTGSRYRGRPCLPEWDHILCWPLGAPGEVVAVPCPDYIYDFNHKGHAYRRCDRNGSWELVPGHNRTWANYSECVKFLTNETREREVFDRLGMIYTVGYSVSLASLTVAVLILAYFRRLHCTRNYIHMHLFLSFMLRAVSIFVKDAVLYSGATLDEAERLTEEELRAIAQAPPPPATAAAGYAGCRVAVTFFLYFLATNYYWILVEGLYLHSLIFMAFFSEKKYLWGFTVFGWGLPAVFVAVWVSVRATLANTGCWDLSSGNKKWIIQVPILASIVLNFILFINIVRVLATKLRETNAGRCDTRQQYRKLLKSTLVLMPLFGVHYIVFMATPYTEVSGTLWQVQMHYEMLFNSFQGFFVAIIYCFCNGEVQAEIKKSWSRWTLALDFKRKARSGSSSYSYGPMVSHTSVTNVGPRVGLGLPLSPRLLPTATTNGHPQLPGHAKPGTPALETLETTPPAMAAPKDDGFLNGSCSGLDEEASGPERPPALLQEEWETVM

SMILES	activation
Cn1c(=O)c2c(ncn2C)n(C)c1=O	-13.9% (inactive)
Clc1ccccc1C(c1ccccc1)(c1ccccc1)n1ccnc1	6.67% (inactive)
CC(C)C(=O)Nc1ccc([N+](=O)[O-])c(C(F)(F)F)c1	10.1% (inactive)
CN1CCN(CCCN2c3ccccc3Sc3ccc(Cl)cc32)CC1	-10.8% (inactive)
Cc1cnc(C(=O)NCCc2ccc(S(=O)(=O)NC(=O)NC3CCCCC3)cc2)cn1	18.5% (inactive)
CCOC(=O)Nc1ccc(NCc2ccc(F)cc2)nc1N	35.8% (inactive)
O=C1Cc2cc(CCN3CCN(c4nsc5ccccc45)CC3)c(Cl)cc2N1	-24.4% (inactive)
OCCN1CCN(CCCN2c3ccccc3Sc3ccc(C(F)(F)F)cc32)CC1	-20.5% (inactive)
CC[N+](CC)(CC)CCOc1cccc(OCC[N+](CC)(CC)CC)c1OCC[N+](CC)(CC)CC	16.6% (inactive)
Clc1ccc2nsnc2c1NC1=NCCN1	-19.6% (inactive)
CN(C)CCCN1c2ccccc2CCc2ccc(Cl)cc21	8.29% (inactive)

System: not listed separately
Assay: qHTS of pediatric cancer cell lines to identify multiple opportunities for drug repurposing: Primary screen for TC32 cells (AID 1347089); further: nearly all actives have a fitted effect of over 60% in size; further: potency means the concentration at half of the fitted maximal effect; on activity change, negative = cytotoxic: on the % scale 0 is the no-effect control and ±100 the full control effect
Settings: TC32 Ewing sarcoma viability, CellTiter-Glo luminescence, 48 h; series mostly up to 45.8 µM; activity change, negative = cytotoxic: at the top concentration
Summary of the method: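 qHTS, TC32, 48 h drug treatment, CellTiter-Glo luminescence as a proxy for metabolically active cells; primary top concentration 46 µM (MIPE 11-pt, NPC 8-pt); confirmatory 11-pt.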

SMILES	Potency	activity change, negative = cytotoxic
C[C@@H]1CC(=O)NN=C1c1ccc(NN=C(C#N)C#N)cc1	inactive	
CS(=O)(=O)Nc1ccc([N+](=O)[O-])cc1Oc1ccccc1	inactive	
CS(=O)(=O)CCNCc1ccc(-c2ccc3ncnc(Nc4ccc(OCc5cccc(F)c5)c(Cl)c4)c3c2)o1		18.4% (inactive)
CC(C(=O)O)c1cccc(C(=O)c2ccccc2)c1 (stereo unspecified)	inactive	
Cn1c(=O)c2c(ncn2C)n(C)c1=O	inactive	
CC(C)NCC(O)c1ccc(O)c(O)c1 (stereo unspecified)		12.4% (inactive)
Nc1nnc(-c2cccc(Cl)c2Cl)c(N)n1	inactive	
Clc1ccccc1C(c1ccccc1)(c1ccccc1)n1ccnc1	inactive	
CC(=O)OCC(CCn1cnc2cnc(N)nc21)COC(C)=O	inactive	
CN(Cc1cnc2nc(N)nc(N)c2n1)c1ccc(C(=O)N[C@@H](CCC(=O)O)C(=O)O)cc1	6.6 nM (active)	
CC(C)C(=O)Nc1ccc([N+](=O)[O-])c(C(F)(F)F)c1	inactive	
CN1CCN(CCCN2c3ccccc3Sc3ccc(Cl)cc32)CC1	inactive	
CC[C@@]1(O)C(=O)OCc2c1cc1n(c2=O)Cc2cc3c(CN(C)C)c(O)ccc3nc2-1	26.4 nM (active) and 131 nM (active)	
COc1ccc(CCN(C)CCCC(C#N)(c2ccc(OC)c(OC)c2)C(C)C)cc1OC (stereo unspecified)	inactive	
CC1(CN2CCC(n3c(=O)[nH]c4ccccc43)CC2)OCc2ccccc2-n2cccc21 (stereo unspecified)	inactive	
Cc1cnc(C(=O)NCCc2ccc(S(=O)(=O)NC(=O)NC3CCCCC3)cc2)cn1	inactive	
Cc1cn([C@H]2C[C@H](N=[N+]=[N-])[C@@H](CO)O2)c(=O)[nH]c1=O	inactive	

SMILES	Potency	activity change, negative = cytotoxic
CC1COc2c(N3CCN(C)CC3)c(F)cc3c(=O)c(C(=O)O)cn1c23 (stereo unspecified)	inactive	
CCOC(=O)Nc1ccc(NCc2ccc(F)cc2)nc1N	inactive	
COc1cc2nc(N3CCN(C(=O)C4COc5ccccc5O4)CC3)nc(N)c2cc1OC (stereo unspecified)	inactive	
O=C1Cc2cc(CCN3CCN(c4nsc5ccccc45)CC3)c(Cl)cc2N1	inactive	
CN1CCC(=C2c3ccccc3CC(=O)c3sccc32)CC1	inactive	
Cc1ccc(-c2cc(C(F)(F)F)nn2-c2ccc(S(N)(=O)=O)cc2)cc1	inactive	
CC(C)(C)C(=O)Oc1ccc(S(=O)(=O)Nc2ccccc2C(=O)NCC(=O)O)cc1	inactive	
OCCN1CCN(CCCN2c3ccccc3Sc3ccc(C(F)(F)F)cc32)CC1	inactive	
CC1(C)O[C@H]2CC(=O)OC[C@]23[C@H]2CC[C@@]4(C)[C@H](c5ccoc5)OC(=O)[C@H]5O[C@]54[C@]2(C)C(=O)C[C@@H]13	inactive	
Clc1ccc2c(c1)C(N1CCNCC1)=Nc1ccccc1O2	inactive	
CN(C)C(=N)N=C(N)N	inactive	
Clc1ccc(C(c2ccccc2Cl)C(Cl)Cl)cc1 (stereo unspecified)	inactive	
Cn1ccc2cc3c(cc21)CCN3C(=O)Nc1cccnc1	inactive	
CC[N+](CC)(CC)CCOc1cccc(OCC[N+](CC)(CC)CC)c1OCC[N+](CC)(CC)CC	inactive	
CN(CCOc1ccc(NS(C)(=O)=O)cc1)CCc1ccc(NS(C)(=O)=O)cc1	inactive	
Clc1ccc2nsnc2c1NC1=NCCN1	inactive	
CN(C)CCCN1c2ccccc2CCc2ccc(Cl)cc21		-12.8% (inactive)
